About 83,000 compounds went through this panel and 20% of them were active in at least one assay; those are over-represented in the sample as a whole.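 Assay: single dose, 48 h. Readout: percent growth (0 = no net growth; negative = cell death). Active: <10.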 A number with no mark means an inactive call. The source made the active and inactive calls.
The molecules below were run on SK-OV-3 ovarian (assay: NCI-60 one-dose screen, 48 h (100 = growth as untreated, 0 = no growth, -100 = all killed)). Settings: 10 µM unless noted.
Experimental: Growth inhibition of the SK-OV-3 human tumor cell line is measured as a screen for anti-cancer activity. Cells are grown in 96 well plates and exposed to the test compound for 48 hours. Compounds are tested at a single concentration, which is 10^-5 M for most compounds. The reported endpoint is percent growth (GI% or GIPRCNT), where numbers from 0 - 100% represent growth inhibition, and numbers from -100% - 0 represent cell death. For example, a value of 40 represents 60% growth inhibition. A value of 0 means no net growth occurred over the course of the experiment. A value of -40 indicates 40% of cells at the beginning of the experiment died by the end of the experiment. A value of -100 means all cells are dead at the end of the experiment.
NCI-60 Human Tumor Cell Lines Screen was performed using the standard one-dose NCI protocol, which is described in more detail at https://dtp.cancer.gov/discovery_development/nci-60/default.htm.
Compounds with GIPRCNT values below 10 were considered active. Activity score was based on GIPRCNT using the following formula: […]
Score is 0 for GIPRCNT values of 100 or above, 50 for GIPRCNT values of 0, and 100 for GIPRCNT values of -100.

Row | SMILES | growth
1 | C#CC1(O)CCC2(C)C(CCC3C4CCC(=O)C4(C)CCC32)C1 (stereo not given) | 97.6%
2 | COC1=CC(=O)OC(CCc2ccc3c(c2)OCO3)C1 (stereo not given) | 112%
3 | NC(=O)SCC(=O)Nc1ccc([As](=O)(O)O)cc1 | 135%
4 | O=C(O)c1[nH]c(=O)[nH]c(=O)c1F | 112%
5 | CC12CC[C@H](O)C=C1/C(=N/O)CC1C2CCC2(C)C1CC[C@@H]2O (stereo not given in full) | 95%
6 | COc1ccc(/C=C\c2cc(OC)c(OC)c(OC)c2)cc1N/C=C\C(=O)c1c[nH]c2ccccc12 | 12.9%
7 | COc1cc(NCCCCCN=C(N)N)c2ncccc2c1 | 94.9%
8 | CN=C(NN)NN | 110%
9 | O=c1cc[nH]c(=O)o1 | 102%
10 | O=[N+]([O-])c1ccc2cnn(CSP(=S)(c3ccccc3)c3ccccc3)c2c1 | 90.1%
11 | n1nc(-c2nonc2-c2nn[nH]n2)n[nH]1 | 115%
12 | CNC(=O)Oc1ccccc1-c1ccccc1 | 101%
13 | CC1(C)N=C(N)N=C(N)N1c1ccc(CCCCc2ccc(S(=O)(=O)F)cc2)c(Cl)c1 | 42%
14 | Fc1ccc(C2=NN(c3ccccc3)C(c3sc(N(CCCl)CCCl)nc3Cl)C2)cc1 (stereo not given) | 76.5%
15 | ClCCN(CCCl)c1nc(Cl)c(C2CC(c3ccc(Cl)cc3)=NN2c2cc(Cl)cc(Cl)c2)s1 (stereo not given) | 87.1%
16 | CNC(=O)Oc1cccc(N(C)C)c1 | 99.7%
17 | COc1ccc(NP2(=O)OCC(C)(N)CO2)cc1 (stereo not given) | 103%
18 | CN1CC2CCC(C1)C2=O | 91.8%
19 | C[C@]12CC[C@H]3[C@@H](C[C@@H]4N=C(c5ccc(O)cc5)S[C@@]45C[C@H](O)CC[C@]35C)[C@@H]1CC[C@@H]2O | 38.6%
20 | O=[N+]([O-])c1ccccc1N1CCNCC1 | 96%

Row | SMILES | growth
21 | Cc1ccccc1O | 97.5%
22 | CNC(C)Cc1ccccc1 (stereo not given) (tested in a mixture with another compound) | 92.8%
23 | C/C(=N/OC(=O)N(C)C)c1cc(Cl)ccc1Cl | 98.3%
24 | CC(C)[C@]12O[C@H]1[C@@H]1O[C@]13[C@]1(O[C@H]1C[C@H]1C4=C(CC[C@@]13C)C(=O)OC4)[C@@H]2OC(=O)OC(C)(C)C | 43.6%
25 | Cc1cccc(N=C2c3cc([N+](=O)[O-])ccc3-c3c2cc([N+](=O)[O-])cc3[N+](=O)[O-])c1 | 119%
26 | CCCCn1cc(C(=O)/C(C#N)=C/c2cc3ccccc3nc2Cl)c2cc(OC)ccc21 | 94.5%
27 | CC(=O)O[C@H]1CCC2(C)C(=CCC3C2CCC2(C)/C(=N/OC(=O)c4ccc(N(CCCl)CCCl)cc4)CCC32)C1 (stereo not given in full) | 102%
28 | [O]=[Sn]([CH]1CCCCC1)[CH]1CCCCC1 | -98.2% (active)
29 | COc1ccc(CN2CCN(Cc3ccccc3)CC2)c(O)c1 | 95.7%
30 | COc1ccc(OC)c(/C=C(/C)[N+](=O)[O-])c1 | 125%
31 | COc1ccc(C2=NN(c3ccccc3)C(c3sc(N(CCCl)CCCl)nc3Cl)C2)cc1 (stereo not given) | 75.9%
32 | CC(CC(C#N)(c1ccccc1)c1ccccc1)N1CCOCC1 (stereo not given) | 109%
33 | c1cnc2c(c1)ccc1ncccc12 | 104%
34 | O=[As]c1ccc(C(=O)c2ccc(Oc3ccccc3)cc2)cc1 (stereo not given) | -100% (active)
35 | [N-]=[N+]=NC(C(=O)O)c1ccccc1 (stereo not given) | 99.5%
36 | CCC[CH2][Sn]([CH2]CCC)([CH2]CCC)[O]C(=O)CC | -99.5% (active)
37 | CC(=O)Oc1ccc(Cl)cc1 | 98.1%
38 | CCCCN(CCCC)CC(O)c1ccccc1 (stereo not given) | 111%
39 | Cc1cc(N(CCCl)CCCl)ccc1C=Nc1ccc2ccccc2c1 | 80.9%
40 | Cc1ccc(C(=O)C2CN(C)CCC2(O)c2ccc(C)cc2)cc1 (stereo not given) | 122%

Source: PubChem BioAssay (NCI)
